Laboratory results from PubChem BioAssay (NCI).
This is part of a sample that, as a whole, favours compounds with a hit. Of some 83,000 tested, about 20% had one in any assay.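 Values shown are percent growth following 48 h exposure of cells in 96-well plates to a single concentration of compound; below 10 was considered active.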 Active and inactive are the calls of the source.

system: IGROV1 ovarian; test: NCI-60 one-dose screen, 48 h (100 = growth as untreated, 0 = no growth, -100 = all killed); details: 10 µM unless noted

SMILES	growth
Cc1ccc2c(c1)c(Sc1ccc(C(=O)NO)cc1)c1n2CN(C)CC1	42.4% (inactive)
O=C1NC(=S)S/C1=C\c1cccc([N+](=O)[O-])c1	120% (inactive)
CCCN(CCC)c1ccc(/C=C/c2ccc3cc(OCC)ccc3n2)cc1	99.6% (inactive)
Clc1ccc(C2=NN(c3ccccc3)[C@H](c3cn(-c4ccccc4)nc3-c3ccccc3)C2)cc1	104% (inactive)
COc1cc(C(=O)/C=C/c2c(-c3cccs3)nc3sccn23)cc(OC)c1OC	5.57% (active)
CCOC(=O)C1=C(C)N2C(=NC3=C(CCCC/C3=C\c3cc(OC)c(OC)c(OC)c3)C2c2cc(OC)c(OC)c(OC)c2)S1 (centres undefined)	71.6% (inactive)
CN1CCN(c2nc(-c3ccncc3)nc3sc4c(c23)CCCCCC4)CC1	76.2% (inactive)
COc1ccc(-n2ncc3c4nc(OC)c(S(=O)(=O)c5ccccc5)cc4ccc32)cc1	92% (inactive)
COc1ccc(C2CC(c3cc(OC)c(OC)c(OC)c3)=NN2c2ccc(S(N)(=O)=O)cc2)cc1 (centres undefined)	73.9% (inactive)
Cc1nn(CC(=O)O)c2c1C(=O)CC(C)(C)C2	94.1% (inactive)
O=C1C(Br)=C(c2ccccc2)C(=O)C(Br)=C1c1ccccc1	105% (inactive)
Cc1ccc(C)c2c1sc1nc3nc4sc5ccccc5n4c(=N)c3c(=O)n12	64.3% (inactive)
Nc1cc(Br)c(-c2nnc(CCC(=O)c3nc4ccccc4[nH]3)o2)c(Br)c1	76.8% (inactive)
COc1ccc(Nc2nc(NCCNc3ccnc4cc(Cl)ccc34)nc(N3CCOCC3)n2)cc1	72.8% (inactive)
Cc1nc2cc(Nc3nc(N4CCOCC4)nc(N4CCN(C)CC4)n3)ccc2n1Cc1ccccc1	103% (inactive)
COc1ccc(-c2nc3sc(C)cn3c2/C=C/C(=O)c2cc(OC)c(OC)c(OC)c2)cc1	67.1% (inactive)
O=[N+]([O-])c1ccc(O)c2ncccc12	29.1% (inactive)

SMILES	growth
CC1(C)N=C(N)N=C(N)N1c1cccc(/C=C/C=C/c2cccc([N+](=O)[O-])c2)c1	35.3% (inactive)
O=c1nc(NO)[nH]c(=O)n1Cc1ccccc1	106% (inactive)
C[C@@H](Oc1cc(-c2cnn(C3CC4(CCNCC4)C3)c2)cnc1N)c1c(F)ccc(Cl)c1Cl	47.7% (inactive)
C=CC(=O)N1CC2(CC(n3nc(-c4ccc(Oc5ccccc5)cc4)c4c(N)ncnc43)C2)C1	10.7% (inactive)
COc1ccc(OC)c(C2C(C#N)=C(N)Oc3cc(O)ccc32)c1 (centres undefined)	105% (inactive)
CC(C)(C)[Si](C)(C)OC1[C@@H](O[Si](C)(C)C(C)(C)C)[C@@H](CNC(=O)NC(=O)C(F)(F)F)O[C@H]1n1cnc2c(NC(=O)Nc3ccccc3)ncnc21 (some centres undefined)	71.2% (inactive)
Nc1nc(N)c(N=Nc2c(Br)cc(S(N)(=O)=O)cc2Br)c(N)n1	105% (inactive)
O=C(NCc1cccnc1)c1ccc([N+](=O)[O-])o1	33.7% (inactive)
Cn1c(=O)c2c(-c3ccccc3F)n(-c3ccc4c(c3)OCO4)cc2n(C)c1=O	101% (inactive)
Nc1nc2c(s1)CCc1c-2c(Br)n(Cc2ccccc2)c1Br	104% (inactive)
CN1CCc2c(c3ccccc3c3ccccc23)C1	61.4% (inactive)
COc1cccc(C2C3=C(COC3=O)N(CCO)c3cc4c(cc32)CCC4)c1 (centres undefined)	8.37% (active)
O=C(Nc1ccc(F)cc1)c1ccc(C(=O)Nc2ccc(F)cc2)cc1	109% (inactive)
Cc1cc(O)cc2c1[C@H]1CC[C@]3(C)[C@@H](O)CC[C@H]3[C@@H]1C=C2	74.4% (inactive)
C[C@@H](Oc1cc(-c2cnn(C3CC4(CCCNC4)C3)c2)cnc1N)c1c(Cl)ccc(F)c1Cl (some centres undefined)	48.9% (inactive)
Clc1ccc(Nc2nc(Nc3ccccc3)nc(Nc3ccc(-c4cc(-c5ccc(Cl)cc5)on4)cc3)n2)cc1	34.7% (inactive)
Cc1nc(-c2ccccc2)cc2c(O)c(C(=O)N/N=C/Cc3ccccc3)[nH]c(=O)c12	113% (inactive)
